PubChem BioAssay
Activity calls are given as the source filed them.

What was measured:
[1] = tested on: Human papillomavirus type 1a protein E7 (residues 44-93); assay: HPV1a E7 fragment binders on microarrays, primary screen, biochemical, small-molecule microarray, residues 44-93, 635 nm fluorescence (AID 1108); details: small-molecule microarray binding, fluorescence 635 nm; higher = more signal;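 also: E7 fragment applied at 1 µg/mL in TBST for 1 h at 4 C; score combines spot fluorescence with its signal to noise ratio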
[2] = modulators of HCV replicon luciferase signal, primary screen, HCV replication inhibitor project, Huh7 cells, luciferase reporter (AID 1109); details: 48 h, higher = more signal;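 also: huh7 hepatoma cells harbouring a luciferase neomycin HCV replicon reporter; luciferase luminescence as measure of HCV replicon replication; test concentration not given here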
[3] = biological target: Left-right determination factor 2 (Homo sapiens) (UniProt O00292); assay: LEFTY2 binders on small-molecule microarrays, primary screen, biochemical, small-molecule microarray, 635 nm fluorescence scan (AID 1110); details: LEFTY2 binding, higher = more signal
Sequence of Left-right determination factor 2 (Homo sapiens) (O00292 whole entry, looked up): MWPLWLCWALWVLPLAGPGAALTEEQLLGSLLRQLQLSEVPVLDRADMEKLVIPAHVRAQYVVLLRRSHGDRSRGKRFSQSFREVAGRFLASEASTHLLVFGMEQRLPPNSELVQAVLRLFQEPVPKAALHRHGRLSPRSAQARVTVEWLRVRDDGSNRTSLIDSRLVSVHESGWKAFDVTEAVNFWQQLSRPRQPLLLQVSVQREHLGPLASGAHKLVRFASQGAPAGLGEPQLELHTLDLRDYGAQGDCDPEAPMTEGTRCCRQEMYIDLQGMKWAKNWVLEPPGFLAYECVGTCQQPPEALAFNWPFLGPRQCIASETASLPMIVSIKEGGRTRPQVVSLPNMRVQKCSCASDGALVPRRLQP

[4] = biological target: Calmodulin-1 (Homo sapiens) (UniProt P0DP23); assay: CALM1 binders on microarrays, EGTA buffer, profiling panel, biochemical, small-molecule microarray, Cy5-labelled CALM1 (AID 1111); details: Cy5-CALM1 binding fluorescence, higher = more signal;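 also: labelled calmodulin applied in Tris saline Tween buffer holding calcium plus EGTA and DTT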
[5] = biological target: Calmodulin-1 (Homo sapiens) (UniProt P0DP23); assay: calcium-bound CALM1 binders on microarrays, profiling panel, artefact control for SMM control-protein annotation, biochemical, small-molecule microarray, Cy5-labelled CALM1, plus calcium (AID 1112); details: Cy5-CALM1 binding fluorescence, higher = more signal;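 also: score merges spot fluorescence with signal to noise from triplicate slides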
[6] = small-molecule microarray binders of probe aWnt5a, primary screen, biochemical, biotinylated probe, 635/667 nm fluorescence (AID 1113); details: higher = more signal;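 also: score merges 667 nm fluorescence intensity with signal-to-noise per printed feature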
[7] = small-molecule microarray binders of probe aShh, primary screen, biochemical, biotinylated probe, 635/667 nm fluorescence (AID 1114); details: higher = more signal;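 also: probe is biotin-labelled aShh protein from a stem cell growth factor screen; measures binding of labelled protein to compounds printed on the slide; score merges feature fluorescence at 667 nm with signal-to-noise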
[8] = small-molecule microarray binders of probe aNog, primary screen, biochemical, biotinylated probe, 635/667 nm fluorescence (AID 1115); details: higher = more signal;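 also: probe is biotinylated aNog protein used at 0.15 µg/mL for 1 h at 4 C; z-score combines 667 nm fluorescence of each spot with its signal to noise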
[9] = biological target: Torsin-1A-interacting protein 1 (Homo sapiens) (UniProt Q5JTV8); assay: LAP1 binders from COS7 cell lysate, primary screen, small-molecule microarray, 635/667 nm fluorescence (AID 1116); details: COS7-hLAP1 lysate binding, 635 nm fluorescence, higher = more signal
Sequence of Torsin-1A-interacting protein 1 (Homo sapiens) (Q5JTV8 whole entry, looked up): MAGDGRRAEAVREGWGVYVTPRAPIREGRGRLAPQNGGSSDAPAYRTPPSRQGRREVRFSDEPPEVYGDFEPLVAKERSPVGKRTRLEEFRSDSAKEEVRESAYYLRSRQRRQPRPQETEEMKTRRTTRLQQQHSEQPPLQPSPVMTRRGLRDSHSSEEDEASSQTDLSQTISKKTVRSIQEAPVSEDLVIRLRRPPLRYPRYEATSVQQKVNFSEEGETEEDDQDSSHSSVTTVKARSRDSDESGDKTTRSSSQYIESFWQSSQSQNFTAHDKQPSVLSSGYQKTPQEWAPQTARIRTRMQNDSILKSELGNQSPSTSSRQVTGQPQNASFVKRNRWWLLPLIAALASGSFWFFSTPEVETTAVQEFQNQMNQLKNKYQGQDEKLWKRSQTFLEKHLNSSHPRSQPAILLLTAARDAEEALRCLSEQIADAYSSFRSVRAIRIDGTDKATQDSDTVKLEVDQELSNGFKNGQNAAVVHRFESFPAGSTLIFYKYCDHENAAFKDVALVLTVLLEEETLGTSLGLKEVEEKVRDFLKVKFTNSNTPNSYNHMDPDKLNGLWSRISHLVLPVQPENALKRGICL

[10] = biological target: Alpha-bungarotoxin (Bungarus multicinctus) (UniProt P60615); assay: alpha-bungarotoxin binders on microarray, profiling panel, artefact control for SMM control protein annotation, biochemical, small-molecule microarray, Alexa647 label, 635/667 nm fluorescence (AID 1117); details: alpha-BTX-A647 binding fluorescence, higher = more signal
Sequence of Alpha-bungarotoxin (Bungarus multicinctus) (P60615 whole entry, looked up): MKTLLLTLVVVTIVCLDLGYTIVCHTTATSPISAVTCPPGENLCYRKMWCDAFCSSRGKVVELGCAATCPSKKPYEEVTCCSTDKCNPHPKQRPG

Albumin (Bos taurus) = Albumin (Bos taurus) (UniProt P02769); assay: bovine serum albumin binders on microarray, profiling panel, artefact control for SMM control protein annotation, biochemical, small-molecule microarray, Alexa647 label, 635/667 nm fluorescence (AID 1118); details: BSA-A647 binding, fluorescence 635 nm, higher = more signal;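 also: score merges 667 nm emission intensity and signal-to-noise per printed compound spot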
Sequence of Albumin (Bos taurus) (P02769 whole entry, looked up): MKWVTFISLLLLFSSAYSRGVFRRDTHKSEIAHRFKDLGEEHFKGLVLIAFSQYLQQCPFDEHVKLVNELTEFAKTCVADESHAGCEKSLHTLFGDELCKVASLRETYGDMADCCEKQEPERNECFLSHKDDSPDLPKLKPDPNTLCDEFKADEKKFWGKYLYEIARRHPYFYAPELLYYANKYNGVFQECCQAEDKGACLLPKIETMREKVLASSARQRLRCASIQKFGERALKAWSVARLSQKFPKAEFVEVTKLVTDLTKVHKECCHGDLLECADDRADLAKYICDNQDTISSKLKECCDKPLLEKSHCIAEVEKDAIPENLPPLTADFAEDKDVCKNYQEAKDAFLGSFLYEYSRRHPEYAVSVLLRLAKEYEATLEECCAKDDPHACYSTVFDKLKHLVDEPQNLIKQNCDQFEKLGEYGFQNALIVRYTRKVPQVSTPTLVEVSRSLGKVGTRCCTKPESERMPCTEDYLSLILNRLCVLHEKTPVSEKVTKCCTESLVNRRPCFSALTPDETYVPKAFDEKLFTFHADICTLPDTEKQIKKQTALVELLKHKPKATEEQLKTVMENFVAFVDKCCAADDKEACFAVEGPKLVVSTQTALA

[11] = small-molecule microarray binders of probe aXIP, primary screen, biochemical, NeuroSMM set, 635/667 nm fluorescence (AID 1119); details: higher = more signal, called active from +8 up or from −8 down;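 also: probe is the protein aXip251-270 applied at 1 µg/mL to compound-printed slides; binding of probe to printed compounds measured as 667 nm fluorescence plus signal to noise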
[12] = small-molecule binders of probe aNOTCH3, primary screen, biochemical, small-molecule microarray, 635/667 nm fluorescence (AID 1120); details: higher = more signal;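 also: probe is a biotin-tagged antibody raised against NOTCH3 rather than NOTCH3 protein; score merges spot fluorescence near 667 nm with spot signal to noise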
[13] = small-molecule binders of probe aNOTCH2, primary screen, biochemical, small-molecule microarray, 635/667 nm fluorescence (AID 1121); details: higher = more signal;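 also: score merges feature fluorescence read at 667 nm with its signal to noise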
[14] = biological target: Carbonic anhydrase 2 (Homo sapiens) (UniProt P00918); assay: CAII small-molecule binders, profiling panel, biochemical, small-molecule microarray, Alexa647-labelled CAII (AID 1122); details: CAII-A647 binding fluorescence, higher = more signal
[15] = COS7 lysate on small-molecule microarray, probe aHis, 635 nm (AID 1123); details: COS7 cell lysate, fluorescence, higher = more signal;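 also: z-score combines 667nm fluorescence intensity with signal-to-noise per printed compound spot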
[16] = compound binding in COS7 lysate, probe aLAP1, primary screen, cell lysate, small-molecule microarray (AID 1124); details: probe aLAP1, fluorescence, higher = more signal;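 also: lysate comes from COS7 cells expressing LAP1 and is applied at 0.3 µg/mL; score merges spot fluorescence near 667 nm with signal-to-noise over triplicate slides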
Sam68 (KHDRBS1) = assay: Sam68 small-molecule binders, primary screen, biochemical, small-molecule microarray, 635 nm fluorescence (AID 1125); details: small-molecule microarray binding, higher = more signal;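 also: score merges 667 nm channel intensity with signal to noise over triplicate slides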
[17] = tested on: Chordin-like protein 2 (CHRDL2); assay: CHRDL2 small-molecule binders, primary screen, biochemical, small-molecule microarray, 635 nm fluorescence (AID 1126); details: small-molecule microarray binding, fluorescence 635 nm; higher = more signal;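 also: printed compound slides probed with Chrdl2 protein at 4 µg/mL for 1 h at 4 C; score merges 667 nm emission intensity with signal to noise over three replicate slides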
[18] = biological target: Concanavalin-A (Canavalia ensiformis) (UniProt P02866); assay: ConA small-molecule binders, primary screen, artefact control for SMM control protein annotation, biochemical, small-molecule microarray, Alexa647 label, 635 nm (AID 1127); details: ConA-A647 binding fluorescence, higher = more signal;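 also: z combines 667 nm emission intensity with signal-to-noise across three replicate slides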
Sequence of Concanavalin-A (Canavalia ensiformis) (P02866 whole entry, looked up): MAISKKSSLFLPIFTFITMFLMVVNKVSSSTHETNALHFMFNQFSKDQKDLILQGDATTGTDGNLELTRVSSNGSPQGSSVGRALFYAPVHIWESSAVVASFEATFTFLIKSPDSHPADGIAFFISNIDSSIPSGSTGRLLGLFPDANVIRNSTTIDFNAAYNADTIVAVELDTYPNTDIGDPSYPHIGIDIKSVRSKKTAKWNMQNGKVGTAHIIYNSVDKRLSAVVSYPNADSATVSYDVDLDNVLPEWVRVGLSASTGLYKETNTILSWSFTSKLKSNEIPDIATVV

Structure (SMILES) | composite z-score [1] | z-score [2] | composite z-score [3] | composite z-score [4] | composite z-score [5] | composite z-score [6] | composite z-score [7] | composite z-score [8] | composite z-score [9] | composite z-score [10] | composite z-score (Albumin (Bos taurus)) | composite Z-score [11] | composite z-score [12] | composite z-score [13] | composite z-score [14] | composite z-score [15] | composite z-score [16] | composite z-score (Sam68 (KHDRBS1)) | composite z-score [17] | composite z-score [18]
C=CCC(OC(C)=O)[C@@H]1[C@@H](N(Cc2cccc3ccccc23)C(=O)c2ccc(-c3ccccc3)cc2)c2cc(OCCCO)ccc2N1C(=O)c1ccc(-c2ccccc2)cc1 (stereo not given in full) | 0.635 | -0.681 | 0.385 | 0.603 | 1.16 | -0.0819 | 0.0899 | 0.355 | 0.35 | 0.439 | -0.0811 | -0.646 (inactive) | -0.0647 | -0.0294 | 0.255 | 0.384 | 0.205 | -0.225 | -0.046 | -0.441
CC(=O)N1CC(C(O)C2C=CC3C(=O)NC(=O)C3N2Nc2ccc(Cl)cc2Cl)c2ccccc21 (stereo not given) | 0.759 | -0.819 | -0.138 | 1.18 | 0.789 | 0.0437 | 0.806 | 1.5 | 0.033 | 0.869 | 0.892 | 0.0413 (inactive) | -0.0077 | 0.108 | 0.693 | 2.36 | -0.0203 | 0.99 | 0.237 | 0.732
C=C(CCCC)C(=O)CC[C@H](OC(=O)c1ccccc1-c1ccccc1C(=O)O)c1ccccc1OCCO | 0.166 | -2.31 | -0.171 | -0.378 | -0.814 | -0.0944 | 0.318 | 0.397 | 0.442 | 0.26 | 0.0147 | -0.104 (inactive) | -0.104 | -0.189 | 0.693 | 0.043 | 0.61 | 0.203 | 0.277 | -0.496
COc1cc2c(cc1O)C(c1ccc(CN3CCCC3)cc1)N(C)CC2 (stereo not given) | -1.7 | -1.02 | 0.351 | 0.571 | 0.673 | -0.173 | -0.359 | 0.452 | -0.862 | 0.0735 | 0.462 | 0.142 (inactive) | -0.173 | -0.127 | 0.359 | -0.138 | 2.24 | -0.645 | -1.26 | 0.113
COc1cc(NN2C(C(O)C3CCCCC3)C=CC3C(=O)N(c4ccccc4)C(=O)C32)cc(OC)c1OC (stereo not given) | 1.05 | -1.1 | -0.79 | 2.13 | 1.23 | 0.141 | -0.11 | 0.658 | 1.5 | 1.98 | 1.07 | 1.13 (inactive) | 0.0205 | 0.0888 | 0.712 | 2.65 | 0.605 | 1.3 | -1.5 | 1.11
